This is an account of results in paper PMC10163288.

As a reminder, the apparent Kd is the concentration giving half-maximal binding under the conditions of the assay.

B1: il2ra_site2_3nfp_normal_mot_HHH_b1_05918_af2_000000127_0001_23_40_H_._HHH_b1_07797_0001_0000400047_0000001_0 (protein)
chain: SSSSSEAEEYLRAALLLAELALREGDEENARRSLELAIQLAEHKGNPELLEELEELLEEINSSSS
B2: il2ra_site1_3nfp_sap_8_mot_119b7766384adbe86006a62bce89dba1_0001_af2_000000092_0001_18_32_H_._HHH_b2_02632_0001_0000300007_0000001_0_0001 (protein)
chain: SSSSDARELLFEAAEILDELAERGDHEELKRFAEEVIEELEELGNRQAARMIRWLVERALSSSSS
B3: il2ra_site2_3nfp_sap_22_mot_HHH_b2_08245_000000023_0001_41_55_H_._HHH_b2_07283_0001_0000300027_0000001_0_0001 (protein)
chain: SSSSDVEERIEELLKEIEELLEKGDPEEAERLLLEVALLAWETGDFEAFAAVTRLLERVQSSSSS
B4: il2ra_site1_2b5i_sap_18_mot_89dc1dc23437faef961419e82e151d9c_0001_af2_000000202_0001_15_32_H_._9f08b0091ee0dae2b2d48aa630d4ec63_0001_1_0001_0000400022_0000001_0 … (protein)
chain: SSSSSIEELLEAMLELAEELIENGNPEEARAILLLARRAARAHGNPEYVKELERLLRELLSSSSS
B5: il2ra_site2_3nfp_normal_mot_HHH_b1_05158_000000192_0001_1_17_H_._HHH_b1_05195_0001_0000600013_0000001_0_af2pred_0001_af2pred (protein)
chain: SSSSSSDSELTFLLILLEALLEEVDDPEIRELLEEALEELREKKDPEIARKVLKEASEYLSSSSS
B6: il2ra_site2_3nfp_sap_26_mot_HHH_b1_00015_000000185_0001_19_35_H_._HHH_b2_06138_0001_0000600047_0000001_0_0001_af2pred_0001_af2pred (protein)
chain: SSSSSSDEEEEVEKLLEEAKHIEDEFELYAVLADAARIAFELKDEELRRLVKEVRHELSSSSSSS
B7: il2ra_site1_1z92_normal_mot_HHH_b1_08597_af2_000000202_0001_42_56_H_._6e12af4a48b4634929ba45889b8be782_0001_0001_0000600034_0000001_0 (protein)
chain: NVEWAIENLERLARLQGNPEVERVLRRVLELLKKNEEEAEEFLEELVRELGDKLLRLLLRMLKTA
B8: il2ra_site1_1z92_sap_14_mot_1581cc1c700002558836ca695aafbf97_0001_1_af2_000000099_0001_17_32_H_._d5167a162c519d043ddc16d89768c28c_0001_1_0001_0000100008_0000001 … (protein)
chain: SLEEEIERALKEAGVPPEEIEAIKRDIRRTQEFGIPPRSIALAVLRALKSHDEELAERVEELLRK
B9: il2ra_site1_1z92_normal_mot_HHH_b2_05238_af2_000000252_0001_38_55_H_._HHH_b1_01495_af2_0002_0000300012_0000001_0_af2pred_0001_af2pred_1 (protein)
chain: SSSSSKEESLELAERAARRAIEAGNERSARRLLKFVIEAAEELGNEELLEELEELLERLESSSSS
B10: il2ra_site2_2erj_sap_29_mot_dcd9809507f71d420582ead1f1e1bbb3_0001_000000226_0001_37_50_H_._HHH_b1_02896_af2_0001_0000500038_0000001_0_0001 (protein)
chain: SSSSSSLHELYELANRLMHALSNGDEELLEELLEELEELAKELQSDTAREIVENIRRRLSSSSSS
B11: il2ra_site1_1z92_sap_17_mot_c66c727fe7b11027095aa3ef302aaf37_0001_000000167_0001_38_52_H_._665b9007e6d0b9979c9b0c82f83b8fcc_0001_0001_0000200023_0000001_0_0001 (protein)
chain: SSSSDSRERIEELAEFLARDIKMTGNPWARRLLELLLEKAEKLGDEELREIIEQLLEELRSSSSS
B12: il2ra_site1_3nfp_sap_16_mot_HHH_b1_00461_af2_000000238_0001_1_17_H_._HHH_b2_08025_0001_0000300024_0000001_0_0001_af2pred_0001_af2pred_swapped (protein)
chain: SSSSSRILRFLEELARKAFERNDKKQLEAILKLIRKAAKQFKDEEVEELLELVEELLKKLSSSSS
B13: il2ra_site2_2erj_normal_mot_HHH_b1_05204_000000269_0001_1_15_H_._HHH_b1_00954_0001_0000200014_0000001_0_1_af2pred_0001_af2pred (protein)
chain: SSSSDLEEELRRLLEELEELVKEGDEKKFMEVALRVAKLVIENNDEEAAKLLLRLLRELRSSSSS
B14: il2ra_site2_2erj_sap_27_mot_HHH_b1_08185_000000063_0001_41_55_H_._HHH_b1_03158_0001_0000300009_0000001_0_0001_af2pred_0001_1_af2pred_swapped (protein)
chain: SSSDAQERAREVLEEVIELLRQGNHEEAKKLLEEAREILEELGDRAAVRLIEAALRLLESLSSSS
B15: il2ra_site2_2erj_sap_22_mot_c2bf78bdce995293a161f7082e24b401_0001_af2_000000082_0001_17_32_H_._HHH_b2_05133_0001_0000600016_0000001_0_0001 (protein)
chain: SSSSDEELHEIFELLSLLLEAIQKGDDELFKKLVEEVRQLIEEKGSPNLREILEWLERHFHSSSS
B16: il2ra_site2_3nfp_normal_mot_HHH_b1_04264_000000089_0001_1_18_H_._332cd829babfe32ea4315b179459513b_0001_1_0001_0000100003_0000001_0 (protein)
chain: SQEVFEVIHKLREEGDPELAISLFALLAELLLHPENEELREKLEELLEIIKKNPEEAREVARKLP
B17: il2ra_site2_2erj_normal_mot_HHH_b1_07741_000000192_0001_1_20_H_._9b1ece5d1ebc94355a99c96473898622_0001_1_af2_0001_0000300001_0000001_0 (protein)
chain: DQEEFLRRAARENPETFIRYAELLAKDAGNPELLKLVEELKEEVEKGEIPPEEAAELVVEVLEEL
B18: il2ra_site2_2erj_sap_23_mot_HHH_b1_06697_000000025_0001_41_54_H_._HHH_b2_03690_0001_0000400021_0000001_0_0001 (protein)
chain: SSSSDYEERVKELLEELRELLEEGDEEKFEELVFEVSQLIFENNDFELFAELTEIFEEFIRSSSS
B19: il2ra_site1_2b5i_normal_mot_HHH_b2_04910_000000118_0001_1_19_H_._HHH_b1_05884_0001_0000500029_0000001_0 (protein)
chain: SSSSSEETRELQELFREADELDRRGNEEEAEEVLREAIELARQAGSRSMLKMLESALKELGSSSS

Only a sample is shown. The true hit rate is not given. Values without a mark were called inactive. A value given as a limit tells only on which side of the number the result lay.

Chain of il2ra, P01589 (P01589 whole entry): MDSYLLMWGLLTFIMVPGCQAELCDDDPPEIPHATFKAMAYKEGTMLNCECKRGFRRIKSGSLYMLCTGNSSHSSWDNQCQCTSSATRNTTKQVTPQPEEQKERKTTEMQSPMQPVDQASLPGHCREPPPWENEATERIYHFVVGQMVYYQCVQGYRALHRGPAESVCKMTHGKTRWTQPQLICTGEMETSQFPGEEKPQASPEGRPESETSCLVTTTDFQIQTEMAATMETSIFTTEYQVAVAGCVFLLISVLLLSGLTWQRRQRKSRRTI

This experiment addresses il2ra, P01589. Briefly: yeast display titration.
With B1, the “apparent Kd” value was “no binding seen”.
Regarding B2, the “apparent Kd” value is “no binding seen”.
Regarding B3, the “apparent Kd” value was “no binding seen”.
In the case of B4, the “apparent Kd” value is “no binding seen”.
With B5, the “apparent Kd” value is “no binding seen”.
In the case of B6 it was “no binding seen”; in that of B7, over 311 nM.
For B8, the “apparent Kd” value is “no binding seen”.
Take B9: the “apparent Kd” value is “no binding seen”.
B10: the “apparent Kd” value was “no binding seen”.
Regarding B11, the “apparent Kd” value was “no binding seen”.
With B12, the “apparent Kd” value is “no binding seen”.
Regarding B13, the “apparent Kd” value was “no binding seen”.
As to B14, the “apparent Kd” value was “no binding seen”.
Take B15: the “apparent Kd” value was “no binding seen”.
As to B16, the “apparent Kd” value is “no binding seen”.
Next, B17: “no binding seen”; B18: “no binding seen”.
Turning to B19, the “apparent Kd” value was “no binding seen”.
